Test results taken from the supplement of paper PMC11732987, “Enantioselective OTUD7B fragment discovery through chemoproteomics screening and high-throughput optimisation” (Communications Chemistry, 2025).

Key:
Experiment in all cases: log2 ratio of Biotin-Ahx-Ub-VS probe labelling (fragment/DMSO); higher = less target engagement (more negative = stronger competition), active = hit call of the paper (q ≤ 0.05, log2 ratio ≤ -1)
Conditions in all cases: compound concentration: 200 uM; treatment time: 3 h
USP9X = USP9X (UniProt Q93008)
USP9X, sequence (Q93008 whole entry, the tested form may be a part): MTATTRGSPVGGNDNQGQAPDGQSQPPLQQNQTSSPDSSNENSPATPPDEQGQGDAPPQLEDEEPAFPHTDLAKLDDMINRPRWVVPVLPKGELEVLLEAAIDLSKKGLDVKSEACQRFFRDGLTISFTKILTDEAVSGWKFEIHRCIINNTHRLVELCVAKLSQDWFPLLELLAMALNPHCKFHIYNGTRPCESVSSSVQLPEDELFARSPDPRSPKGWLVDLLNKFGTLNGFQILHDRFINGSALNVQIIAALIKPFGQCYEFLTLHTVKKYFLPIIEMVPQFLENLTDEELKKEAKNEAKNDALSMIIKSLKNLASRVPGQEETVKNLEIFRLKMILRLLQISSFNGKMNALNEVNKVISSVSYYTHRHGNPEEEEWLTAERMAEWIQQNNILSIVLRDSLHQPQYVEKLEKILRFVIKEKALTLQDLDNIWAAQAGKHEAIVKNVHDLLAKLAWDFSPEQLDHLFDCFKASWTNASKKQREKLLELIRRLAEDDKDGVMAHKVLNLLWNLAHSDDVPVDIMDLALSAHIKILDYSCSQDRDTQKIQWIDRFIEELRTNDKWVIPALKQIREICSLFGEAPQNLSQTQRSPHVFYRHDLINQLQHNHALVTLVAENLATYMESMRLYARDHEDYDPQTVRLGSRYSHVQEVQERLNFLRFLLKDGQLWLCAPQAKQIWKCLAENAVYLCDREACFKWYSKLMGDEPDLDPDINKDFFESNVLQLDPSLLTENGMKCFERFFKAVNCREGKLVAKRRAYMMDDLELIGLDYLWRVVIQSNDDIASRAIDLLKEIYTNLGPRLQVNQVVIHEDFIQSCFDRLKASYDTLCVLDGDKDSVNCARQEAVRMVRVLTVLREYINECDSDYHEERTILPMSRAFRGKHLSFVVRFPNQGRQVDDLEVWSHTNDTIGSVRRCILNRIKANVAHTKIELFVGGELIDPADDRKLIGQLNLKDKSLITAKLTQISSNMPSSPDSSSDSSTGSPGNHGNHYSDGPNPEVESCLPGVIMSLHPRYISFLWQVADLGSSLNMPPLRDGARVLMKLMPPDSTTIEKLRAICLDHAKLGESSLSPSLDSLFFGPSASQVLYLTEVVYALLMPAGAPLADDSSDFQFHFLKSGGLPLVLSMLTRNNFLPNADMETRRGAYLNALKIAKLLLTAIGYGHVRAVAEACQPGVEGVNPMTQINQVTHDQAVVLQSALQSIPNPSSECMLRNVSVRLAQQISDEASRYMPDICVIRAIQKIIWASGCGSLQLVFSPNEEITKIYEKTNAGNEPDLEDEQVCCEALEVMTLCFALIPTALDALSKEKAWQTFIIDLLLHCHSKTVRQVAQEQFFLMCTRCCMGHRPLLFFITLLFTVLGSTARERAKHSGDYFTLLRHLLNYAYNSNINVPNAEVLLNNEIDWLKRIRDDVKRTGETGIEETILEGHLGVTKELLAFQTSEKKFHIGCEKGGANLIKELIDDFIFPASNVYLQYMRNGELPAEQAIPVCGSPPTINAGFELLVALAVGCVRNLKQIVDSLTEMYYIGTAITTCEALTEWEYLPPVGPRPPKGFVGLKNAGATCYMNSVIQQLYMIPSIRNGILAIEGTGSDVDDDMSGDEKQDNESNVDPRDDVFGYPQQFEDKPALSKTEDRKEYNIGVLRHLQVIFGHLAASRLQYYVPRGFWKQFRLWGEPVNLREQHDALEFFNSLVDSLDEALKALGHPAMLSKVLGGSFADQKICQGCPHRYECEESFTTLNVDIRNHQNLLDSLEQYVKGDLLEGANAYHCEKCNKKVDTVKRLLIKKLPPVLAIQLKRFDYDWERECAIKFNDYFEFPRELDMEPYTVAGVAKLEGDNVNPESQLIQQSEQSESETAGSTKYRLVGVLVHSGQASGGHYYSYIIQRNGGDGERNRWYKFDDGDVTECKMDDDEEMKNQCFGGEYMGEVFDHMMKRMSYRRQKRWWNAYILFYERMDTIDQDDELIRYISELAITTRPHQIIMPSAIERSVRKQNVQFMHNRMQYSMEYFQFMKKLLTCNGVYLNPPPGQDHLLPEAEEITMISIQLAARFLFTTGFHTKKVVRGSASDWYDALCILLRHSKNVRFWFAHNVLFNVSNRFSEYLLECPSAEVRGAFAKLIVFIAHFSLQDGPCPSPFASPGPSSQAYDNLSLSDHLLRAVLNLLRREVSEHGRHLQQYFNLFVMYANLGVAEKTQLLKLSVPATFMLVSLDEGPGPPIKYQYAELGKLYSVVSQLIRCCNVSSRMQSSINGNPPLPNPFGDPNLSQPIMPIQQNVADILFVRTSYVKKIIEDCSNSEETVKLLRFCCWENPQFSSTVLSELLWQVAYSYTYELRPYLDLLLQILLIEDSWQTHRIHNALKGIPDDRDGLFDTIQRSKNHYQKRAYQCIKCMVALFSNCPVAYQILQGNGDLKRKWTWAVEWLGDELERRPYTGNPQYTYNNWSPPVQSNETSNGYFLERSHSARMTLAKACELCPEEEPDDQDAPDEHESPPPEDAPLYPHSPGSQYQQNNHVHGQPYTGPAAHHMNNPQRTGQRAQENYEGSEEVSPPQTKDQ
How it was run: (§1)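 HEK293T lysate (495 µg per sample, in Tris/CHAPS/IGEPAL buffer with protease inhibitors) was exposed in triplicate for 3 h to fragment at 200 µM or to vehicle, then to Biotin-Ahx-Ub-VS at 0.5 µM final for 1 h. Labelled DUBs were enriched on NeutrAvidin, digested with LysC and trypsin, and analysed by diaPASEF LC-MS/MS. Spectronaut label-free quantities were normalised to the global median, and values are average log2 ratios of fragment over vehicle from an unpaired t-test. Only proteins with ≥2 unique peptides were used.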

UniProt O00487 = target: UniProt O00487
UniProt O00487, sequence (O00487 whole entry): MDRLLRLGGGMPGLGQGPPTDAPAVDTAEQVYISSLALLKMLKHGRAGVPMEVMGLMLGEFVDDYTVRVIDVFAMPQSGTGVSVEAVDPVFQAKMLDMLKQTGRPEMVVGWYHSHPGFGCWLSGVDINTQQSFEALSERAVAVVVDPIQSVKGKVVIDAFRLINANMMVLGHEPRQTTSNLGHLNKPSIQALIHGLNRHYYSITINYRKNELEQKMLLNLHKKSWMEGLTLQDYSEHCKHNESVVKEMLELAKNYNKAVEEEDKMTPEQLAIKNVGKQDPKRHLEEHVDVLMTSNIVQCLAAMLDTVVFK
How it was run: as §1

UniProt O00507 = target: UniProt O00507
How it was run: as §1

UniProt P51784 = target: UniProt P51784
UniProt P51784, sequence (P51784 whole entry): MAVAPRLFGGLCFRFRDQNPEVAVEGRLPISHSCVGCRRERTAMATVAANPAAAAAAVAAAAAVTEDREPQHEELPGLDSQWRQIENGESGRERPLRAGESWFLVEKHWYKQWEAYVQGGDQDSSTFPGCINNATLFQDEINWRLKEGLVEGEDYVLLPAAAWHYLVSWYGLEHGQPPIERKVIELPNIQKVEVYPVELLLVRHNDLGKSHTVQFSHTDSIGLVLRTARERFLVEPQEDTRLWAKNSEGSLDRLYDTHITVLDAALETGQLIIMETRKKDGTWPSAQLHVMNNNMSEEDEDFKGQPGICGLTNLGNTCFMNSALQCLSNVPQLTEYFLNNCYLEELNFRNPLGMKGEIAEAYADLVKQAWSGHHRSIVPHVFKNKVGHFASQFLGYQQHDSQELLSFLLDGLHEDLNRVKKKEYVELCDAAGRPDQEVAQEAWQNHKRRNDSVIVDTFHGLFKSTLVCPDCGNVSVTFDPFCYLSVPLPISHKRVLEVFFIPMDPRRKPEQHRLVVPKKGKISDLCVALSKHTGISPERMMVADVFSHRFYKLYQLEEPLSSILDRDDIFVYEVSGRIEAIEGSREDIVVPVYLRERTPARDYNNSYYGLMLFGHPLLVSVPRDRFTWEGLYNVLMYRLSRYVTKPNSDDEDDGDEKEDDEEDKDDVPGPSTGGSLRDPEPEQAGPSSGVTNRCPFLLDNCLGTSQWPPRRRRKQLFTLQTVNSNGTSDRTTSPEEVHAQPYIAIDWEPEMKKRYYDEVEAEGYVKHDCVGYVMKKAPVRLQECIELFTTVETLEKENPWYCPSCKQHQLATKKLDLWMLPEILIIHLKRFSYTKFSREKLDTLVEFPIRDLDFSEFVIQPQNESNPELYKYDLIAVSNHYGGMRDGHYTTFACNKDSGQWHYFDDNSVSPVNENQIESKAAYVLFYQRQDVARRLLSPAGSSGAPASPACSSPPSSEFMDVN
How it was run: as §1

UniProt Q5T2D3 = target: T1, UniProt Q5T2D3
T1 sequence (whole entry): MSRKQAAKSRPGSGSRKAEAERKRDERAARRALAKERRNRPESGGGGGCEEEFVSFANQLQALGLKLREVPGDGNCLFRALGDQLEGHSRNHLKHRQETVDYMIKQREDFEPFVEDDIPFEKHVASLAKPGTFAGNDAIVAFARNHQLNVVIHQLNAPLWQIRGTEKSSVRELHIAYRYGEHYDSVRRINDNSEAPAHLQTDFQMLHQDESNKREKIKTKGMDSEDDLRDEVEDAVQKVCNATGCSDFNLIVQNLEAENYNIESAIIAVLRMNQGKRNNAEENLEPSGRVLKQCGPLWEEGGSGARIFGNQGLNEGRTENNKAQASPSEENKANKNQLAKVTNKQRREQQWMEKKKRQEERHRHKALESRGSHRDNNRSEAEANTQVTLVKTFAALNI
How it was run: as §1

UniProt Q8TE49 = target: T2, UniProt Q8TE49
T2 sequence (whole entry): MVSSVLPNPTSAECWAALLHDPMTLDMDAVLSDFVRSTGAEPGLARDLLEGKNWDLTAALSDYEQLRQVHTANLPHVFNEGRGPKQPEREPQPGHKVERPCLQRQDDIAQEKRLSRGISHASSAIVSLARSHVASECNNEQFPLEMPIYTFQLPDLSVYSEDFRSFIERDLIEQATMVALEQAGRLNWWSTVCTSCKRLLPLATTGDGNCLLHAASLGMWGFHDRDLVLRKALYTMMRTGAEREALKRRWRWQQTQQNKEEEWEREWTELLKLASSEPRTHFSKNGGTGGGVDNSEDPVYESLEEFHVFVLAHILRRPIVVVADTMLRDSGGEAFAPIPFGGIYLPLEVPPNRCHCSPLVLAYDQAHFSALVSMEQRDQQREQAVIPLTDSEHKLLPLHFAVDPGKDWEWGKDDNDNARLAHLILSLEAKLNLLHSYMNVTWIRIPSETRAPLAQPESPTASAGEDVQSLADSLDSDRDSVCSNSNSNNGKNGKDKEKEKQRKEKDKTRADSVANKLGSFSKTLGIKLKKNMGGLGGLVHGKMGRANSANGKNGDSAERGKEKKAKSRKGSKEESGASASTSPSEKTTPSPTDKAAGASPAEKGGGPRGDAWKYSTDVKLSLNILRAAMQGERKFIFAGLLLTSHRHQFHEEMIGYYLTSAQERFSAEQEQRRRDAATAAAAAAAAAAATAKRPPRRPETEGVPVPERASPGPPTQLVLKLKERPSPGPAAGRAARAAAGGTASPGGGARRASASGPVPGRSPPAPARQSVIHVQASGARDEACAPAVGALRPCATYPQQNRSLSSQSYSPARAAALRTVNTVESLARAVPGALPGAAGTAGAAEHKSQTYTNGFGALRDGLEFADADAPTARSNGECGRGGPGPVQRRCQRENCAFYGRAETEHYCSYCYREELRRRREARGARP
How it was run: as §1

UniProt Q9P2H5 = target: T3, UniProt Q9P2H5
T3 sequence (whole entry): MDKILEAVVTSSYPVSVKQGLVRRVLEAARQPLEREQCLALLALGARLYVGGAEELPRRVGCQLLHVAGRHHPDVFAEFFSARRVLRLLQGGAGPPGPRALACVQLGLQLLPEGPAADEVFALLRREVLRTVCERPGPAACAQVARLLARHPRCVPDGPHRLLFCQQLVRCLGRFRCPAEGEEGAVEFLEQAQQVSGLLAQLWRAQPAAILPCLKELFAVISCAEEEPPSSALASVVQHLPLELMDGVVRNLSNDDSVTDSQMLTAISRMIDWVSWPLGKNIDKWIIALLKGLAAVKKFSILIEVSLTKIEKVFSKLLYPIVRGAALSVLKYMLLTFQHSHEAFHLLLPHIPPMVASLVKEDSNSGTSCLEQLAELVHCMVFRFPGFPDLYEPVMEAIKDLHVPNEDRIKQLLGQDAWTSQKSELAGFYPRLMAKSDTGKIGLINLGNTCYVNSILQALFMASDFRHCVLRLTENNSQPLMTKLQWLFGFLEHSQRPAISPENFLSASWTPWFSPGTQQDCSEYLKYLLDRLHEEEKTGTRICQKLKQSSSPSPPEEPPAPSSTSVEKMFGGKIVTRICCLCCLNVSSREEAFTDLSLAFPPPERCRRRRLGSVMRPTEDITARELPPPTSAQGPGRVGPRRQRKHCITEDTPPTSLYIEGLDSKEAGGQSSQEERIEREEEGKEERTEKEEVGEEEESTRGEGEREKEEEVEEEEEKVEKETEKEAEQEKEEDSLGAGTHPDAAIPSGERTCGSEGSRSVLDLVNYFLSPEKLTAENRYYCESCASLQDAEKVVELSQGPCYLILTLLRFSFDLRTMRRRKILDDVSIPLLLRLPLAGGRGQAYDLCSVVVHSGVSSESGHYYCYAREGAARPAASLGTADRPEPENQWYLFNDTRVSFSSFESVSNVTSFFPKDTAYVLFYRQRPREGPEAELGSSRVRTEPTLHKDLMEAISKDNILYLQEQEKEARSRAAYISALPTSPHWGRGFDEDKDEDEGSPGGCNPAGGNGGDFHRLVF
How it was run: as §1

UniProt Q9UGI0 = target: T4, UniProt Q9UGI0
T4 sequence (whole entry): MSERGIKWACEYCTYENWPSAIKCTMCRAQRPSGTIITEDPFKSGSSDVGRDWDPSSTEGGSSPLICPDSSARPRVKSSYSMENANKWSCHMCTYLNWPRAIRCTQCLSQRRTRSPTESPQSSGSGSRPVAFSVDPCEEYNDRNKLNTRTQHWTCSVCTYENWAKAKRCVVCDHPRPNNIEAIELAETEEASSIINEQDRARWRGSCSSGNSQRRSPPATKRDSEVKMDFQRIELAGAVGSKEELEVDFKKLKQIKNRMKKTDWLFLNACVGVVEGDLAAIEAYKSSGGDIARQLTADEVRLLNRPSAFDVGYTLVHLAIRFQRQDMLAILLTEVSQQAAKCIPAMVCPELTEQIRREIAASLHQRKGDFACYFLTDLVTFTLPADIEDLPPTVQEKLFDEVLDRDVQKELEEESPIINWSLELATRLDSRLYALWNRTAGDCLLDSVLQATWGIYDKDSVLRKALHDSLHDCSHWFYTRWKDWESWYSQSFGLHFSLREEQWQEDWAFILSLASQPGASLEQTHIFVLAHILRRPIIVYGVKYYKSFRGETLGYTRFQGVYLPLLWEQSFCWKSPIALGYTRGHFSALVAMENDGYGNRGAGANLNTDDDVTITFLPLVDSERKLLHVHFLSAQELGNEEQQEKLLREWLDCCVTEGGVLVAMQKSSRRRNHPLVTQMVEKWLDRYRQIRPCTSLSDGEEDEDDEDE
How it was run: as §1

YOD1 = target: T5, YOD1 (UniProt Q5VVQ6)
T5 sequence (whole entry): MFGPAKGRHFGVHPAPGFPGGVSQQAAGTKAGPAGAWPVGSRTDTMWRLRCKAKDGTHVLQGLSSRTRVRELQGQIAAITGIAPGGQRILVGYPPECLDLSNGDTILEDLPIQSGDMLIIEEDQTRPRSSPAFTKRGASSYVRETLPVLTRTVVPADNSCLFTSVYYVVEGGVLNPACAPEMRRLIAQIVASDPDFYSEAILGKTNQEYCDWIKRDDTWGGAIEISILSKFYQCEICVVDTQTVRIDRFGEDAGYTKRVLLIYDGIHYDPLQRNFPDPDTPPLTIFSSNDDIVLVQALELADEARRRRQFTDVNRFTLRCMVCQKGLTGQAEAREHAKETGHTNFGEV
How it was run: as §1

Measured: log2 ratio of Biotin-Ahx-Ub-VS probe labelling

Cc1cc(C(=O)NC2CCN(C(=O)CCl)CC2)no1
inactive: USP9X -0.158 | UniProt O00487 -0.138 | UniProt O00507 -0.438 | UniProt P51784 -0.169 | UniProt Q5T2D3 -0.252 | UniProt Q8TE49 -0.394 | UniProt Q9P2H5 0.0224 | UniProt Q9UGI0 -0.0524 | YOD1 -0.256
